Lassa entry inh: inhibitors of Lassa virus binding or cell entry; Potency, µM (titrated, usually from 37.9 µM), without a hit: at the top dose activity change, negative = inhibition, usual class: inhibitors; Lassa virus pseudotype entry inhibition, cell reporter; AID 540256; 300,000 compounds, 1.2% hits; calls by dose curve; tested in HEK293 cells; note: potency is the fitted concentration of half-maximal effect; nearly all actives have a fitted effect of over 50% in size
HCMV antiviral: blocks human cytomegalovirus replication; 410,000 compounds, 4.5% hits; AID 1259415; HFF cells, HCMV-luciferase reporter, 72 h; stronger effect = lower value; activity change, negative = inhibition, % at 57.5 µM; in the data active = activity change below about -60%; inconclusive = no clear call, values can overlap the other calls; inactive = above about -39%
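Luciferase read-out from HCMV-luciferase-infected HFFs (MOI 1 PFU/cell) 72 h post infection at 37C; compounds added after 16 h cell attachment; activity normalized between buffer-only basal and Salinomycin (10uM) inhibitor controls.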
Vaccinia mCherry: inhibitors of vaccinia virus infection (mCherry reporter signal). Vaccinia virus mCherry reporter infection, fluorescence. Potency, µM (series often up to 36.5 µM), for inactives: at the top dose activity change, negative = inhibition, usual class: inhibitors. 310,000 compounds, 0.63% hits; calls by dose curve; tested in A549 cells; note: potency is the fitted concentration of half-maximal effect; nearly all actives have a fitted effect of over 35% in size
Vaccinia Venus: inhibitors of vaccinia virus (Venus reporter); Vaccinia virus Venus reporter expression, fluorescence; 330,000 compounds, 0.46% hits; Potency, µM (doses to about 36.5 µM), inactives show at the top dose activity change, negative = inhibition, most hits filed as inhibitors; calls by dose curve; tested in A549 cells; note: potency is the fitted concentration of half-maximal effect; nearly all actives have a fitted effect of over 30% in size
FMDV antiviral: foot and mouth disease virus antiviral activity | FMDV antiviral cell-based qHTS | 410,000 compounds, 1.2% hits | Potency, µM (top dose mostly 57.9 µM), without a hit: at the top dose activity change, negative = inhibition, usual class: inhibitors | AID 1159524; calls by dose curve; tested in HEK293T cells; note: read-out not given here; potency is the fitted concentration of half-maximal effect; nearly all actives have a fitted effect of over 45% in size
Marburg entry inh: inhibitors of Marburg virus binding or cell entry; Marburg virus pseudotyped entry inhibition, cell reporter; Potency, µM (doses to about 37.8 µM), inactives show top-dose activity change, negative = inhibition, hits mostly inhibitors; 300,000 compounds, 1.8% hits; AID 540276; calls by dose curve; tested in HEK293 cells; note: potency is the fitted concentration of half-maximal effect
Starred values were filed as active, the others as inactive; i = inactive; u = inconclusive; x = no result given; [ ] = another dose, or the depositor's remark. Only some compounds are listed: those with a hit (about 6.5% of all), similar ones and a draw of the others. % is set by controls: 0 for no effect and ±100 for the full control effect.

SMILES	Lassa entry inh	HCMV antiviral	Vaccinia mCherry	Vaccinia Venus	FMDV antiviral	Marburg entry inh
O=C(Nc1ccccc1)c1ccccc1NS(=O)(=O)c1ccc(Cl)s1	u	-64*	u	u	1%	20µM*
CN(CCO)C(=O)c1cn(C2CCN(Cc3cccc4ccccc34)CC2)nn1	x	x	-10%	-6%	-14%	x
COc1ccc(NC(=O)c2nn(C)cc2[N+](=O)[O-])cc1	x	-29	x	x	30%	x
CCOc1cc(CNCCO)cc(Br)c1OCc1ccc(Cl)cc1	u	-99*	u	u	u	u
Cc1noc(Cn2c(=O)c3ccccc3n(CC(=O)Nc3ccccc3C(F)(F)F)c2=O)n1	-1%[46.1 µM]	-2	-9%	-16%	6%	x
CCOc1ccc(NC(=O)Cn2c3ncccc3c(=O)n2-c2ccc(CC)cc2)cc1	-10%[46.1 µM]	-28	-3%[7.34 µM]	-1%[7.34 µM]	-29%	x
CNC(=O)c1cc(Oc2ccc(NC(=O)Nc3ccc(Cl)c(C(F)(F)F)c3)cc2)ccn1	x	-100*	u	10µM*	20µM*	x
CCN(CC)CCCNC(=O)c1ccc2nc(CCc3ccccc3)oc2c1	u	17	-4%	-4%	44%	x
CCOC(=O)/C=c1\s/c(=C(/C#N)C(=O)OCC)n(-c2ccccc2)c1=O	x	x	x	x	x	-6%[46.1 µM]
CC1CCCN(CCOCCOc2ccc(Cl)cc2Br)C1 (stereo not given)	u	-30	x	x	-57%	4.6µM*
COc1cccc(Nc2nc(N)nc(C(F)(F)F)n2)c1	7%	38	x	x	-3%	u
COc1cccc(CNC(=O)Cn2cccc2C(=O)c2ccccc2C)c1	14%[46.1 µM]	4	-18%	-4%	10%	6%[46.1 µM]
Cc1ccc2sc(N(CCCN(C)C)C(=O)c3ccco3)nc2c1C	-24%[46.1 µM]	-62*	-21%	-20%	-3%	x
O=C(Nc1nc2cc3c(cc2s1)OCCO3)c1ccco1	0.79µM*	-92*	u	u	u	0.79µM*
Cc1ccc(-n2c(O)c(C=NCc3ccccn3)c3ccccc3c2=O)cc1	-8%	-65*	-2%	-24%	-21%	0%
O=C(CN1C(=O)COc2ccccc21)Nc1ccccc1F	x	6	x	x	12%	x
OC(c1ccccc1)(c1ccccc1)C1CCN(CCCOc2ccc(C(F)(F)F)cc2)CC1	x	-81*	x	x	x	x
O=C(NCCc1cccnc1)c1cnn(-c2ncc3c(n2)-c2ccccc2CC3)c1C1CC1	x	x	-24%	-10%	7%	x
COc1ccc(NC(=O)C(=O)NCC(c2cccnc2)N2CCc3ccccc3C2)cc1 (stereo not given)	u	-10	-22%	-23%	u	x
COc1ccc(C(=O)NCC2CCCO2)cc1S(=O)(=O)N1CCCc2ccccc21 (stereo not given)	u	-2	i	-16%	26%	u
Cn1nc(-c2ccccn2)nc2c(=O)n(C)c(=O)nc1-2	x	-101*	x	x	1.3µM*	x
CN1CCN(c2nccc3[nH]c(-c4cccc(F)c4)nc23)CC1	x	-2	x	x	x	x
CN(C)CCC=C1c2ccccc2COc2ccccc21	x	x	x	x	-10%[39.8 µM]	x
c1ccc(-c2nn3c(-c4ccccc4)nnc3s2)cc1	-1%	-28	-25%	-25%	-6%	5%
CCCOc1ccc(/C=C/C(=O)Nc2ccc([N+](=O)[O-])cc2C)cc1OC	-23%	-96*	x	x	0%	u
SMILES	Lassa entry inh	HCMV antiviral	Vaccinia mCherry	Vaccinia Venus	FMDV antiviral	Marburg entry inh
CCC(=O)OCCNc1cc(Sc2nc3ccccc3s2)c2nonc2c1[N+](=O)[O-]	u	69	x	x	25µM*	u
O=C1NC(=O)C(=Cc2ccc(-c3ccc(S(=O)(=O)N4CCOCC4)cc3)o2)C(=O)N1	x	19	i	-8%	u	x
Cc1ccc(S(=O)(=O)c2c(Nc3ccc(C)c(C)c3)sc(C(=O)c3ccc4c(c3)OCO4)c2N)cc1	u	-4	i	-17%	22%	x
COCCn1c(SCC(=O)Nc2ccc(S(N)(=O)=O)cc2)nc2ccccc21	-36%	15	-20%[1.46 µM]	-13%	-4%	u
CCOC(=O)c1c(C)c2c(=O)[nH]cnc2n1-c1ccccc1	x	-62*	x	x	-27%	x
CCC[C@@H](CN[C@@H](CNC)C(C)C)NCCCCc1ccccc1	x	u	i	u	-16%	x
CCC[C@@H](CN[C@@H](CNC)[C@H](C)CC)NCC1CCC(C(C)(C)C)CC1 (stereo not given in full)	x	-99*	u	13µM*	-29%	x
CCN(CCCNC(=O)c1ccc(Sc2ccc(F)cc2)c(NC(C)=O)c1)c1ccccc1	-17%[46.1 µM]	34	-13%	-14%	-4%	x
O=C(Nc1ccc(Br)cn1)c1ccc(Br)s1	u	-99*	-23%	-23%	1%	u
COc1ccc(C[C@@H]2OC3(C=CC(=O)C=C3)O[C@H]2Cc2ccc(OC)cc2)cc1	u	x	u	10µM*	14µM*	2.5µM*
Cc1ccc(CNC(=O)CCc2cn(Cc3ccc(C)cc3)c3ccccc23)cc1	0%[46.1 µM]	6	-12%	-10%	-12%	x
CCN(CC)CCOC(=O)c1ccc(N/C=C(/C#N)c2nc(-c3ccc(OC)cc3)cs2)cc1	18%	-77*	i	-5%	-6%	4µM*
CCOC(=O)C1=C(CN2CCN(c3cc(C)ccc3C)CC2)NC(=O)NC1c1ccc(Cl)cc1 (stereo not given)	u	-80*	-5%[7.34 µM]	-8%[7.34 µM]	0%	u
O=C(COc1ccc(S(=O)(=O)NC2CCCCC2)cc1Cl)NCc1ccc2c(c1)OCO2	-7%	-12	x	x	26%	u
Cn1c(=O)oc2cc(S(=O)(=O)N3CCCC(C(=O)NC4CCCc5ccccc54)C3)ccc21 (stereo not given)	x	-90*	u	u	-25%	x
Cc1cc(N2CCN(C/C=C/c3ccccc3)CC2)n2ncnc2n1	u	-91*	i	-12%	x	u
CCC(c1nnnn1C(C)(C)C)N1CCN(c2cc(Cl)ccc2C)CC1 (stereo not given)	13µM*	-15	x	-29%	-1%	10µM*
CC(COc1ccc(/C=C/c2ccccc2)cc1)[N+](C)(C)C (stereo not given)	u	-96*	-24%	-18%	-6%	u
CCN1CCN(c2ncc(C(=O)Nc3ccccc3C(=O)OC)c3ccccc23)CC1	u	-7	u	-27%	-17%	13µM*
CCN(CC)C(=O)c1ccc(Nc2nnc(-c3ccc(C)c(S(=O)(=O)NC)c3)c3ccccc23)cc1	u	u	-15%	-6%	25%	x
Cc1ccc(Cn2nnc3c(=O)[nH]c(C4CCN(C(=O)Cc5ccccc5F)CC4)nc32)cc1	-12%[46.1 µM]	-35	-3%	-13%	-18%	2%[46.1 µM]
CC(=O)Nc1ccc(NC(=O)c2cc(-c3cc(C)cc(C)c3O)n[nH]2)cc1	x	u	x	x	-30%	x
CCN(Cc1ccccc1)C(=O)CCS(=O)(=O)c1cc(Br)cc2c1N(C(=O)C1CC1)CC2	12%[46.1 µM]	-25	-22%	-15%	11%	u
NC(=S)N/N=C/c1ccccc1OCc1cccc(Cl)c1	-27%	x	1.8µM*	2µM*	u	u
CC(=O)NC(=C(Cl)Cl)S(=O)(=O)c1ccccc1	u	-99*	7.9µM*	8.9µM*	22µM*	10µM*
C=CCN(c1ccccc1)S(=O)(=O)c1cccc(C(=O)N(CC)CC(=O)Nc2c(F)cccc2F)c1	18µM*	7	-10%	-19%	2%	u
O=C(c1cccc(S(=O)(=O)N2CCCC2)c1)N1CCCc2ccccc21	-1%[46.1 µM]	-13	-7%	-15%	3%	u
